Whole data set: some 18,000 sequences, median “log2 normalized intensity” near 0.39, cut for the highest 2% near 6.6. This is one part of a sample in which the highest values are shown more often than they occur.
Target: T1, HNF4alpha2 (COS-7 nuclear extract) (Homo sapiens, UniProt P41235 1-474)
T1 sequence: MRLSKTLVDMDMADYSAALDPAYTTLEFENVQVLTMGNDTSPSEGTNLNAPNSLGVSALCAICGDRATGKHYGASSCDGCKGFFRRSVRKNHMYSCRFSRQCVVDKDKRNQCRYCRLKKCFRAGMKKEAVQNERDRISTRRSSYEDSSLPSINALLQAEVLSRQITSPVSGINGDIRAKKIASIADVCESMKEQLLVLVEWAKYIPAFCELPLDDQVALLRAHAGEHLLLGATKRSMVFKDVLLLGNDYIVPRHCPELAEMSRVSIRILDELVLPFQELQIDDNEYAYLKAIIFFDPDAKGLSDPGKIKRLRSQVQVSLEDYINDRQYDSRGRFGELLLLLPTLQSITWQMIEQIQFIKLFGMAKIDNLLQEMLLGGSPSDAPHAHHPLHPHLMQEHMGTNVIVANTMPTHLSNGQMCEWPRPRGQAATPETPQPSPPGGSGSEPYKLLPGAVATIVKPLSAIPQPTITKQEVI
Assay: protein-binding microarray; COS-7 nuclear extract on double-stranded Agilent 4x180k PBM; binding buffer, salt, pH and temperature not given in the material; high values mean tight binding
Conditions: chain copies: 2; label: 3' end of strand 1 on the slide; dsDNA, one strand shown
Method in brief: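 Nuclear extracts from COS-7 cells expressing a transiently transfected human HNF4α isoform were put on a custom Agilent SurePrint G3 4x180k array carrying ~44,000 double-stranded ~60-nt test sequences in quadruplicate. Imaging used an Agilent G2565CA scanner at 2-µm resolution. Binding signal is the background-corrected, normalized gProcessedSignal from Agilent software.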

**Q.** For “AATGTTTGTAGGGACTTTGACCCCTAAAACGCCTAGGGAGATTAGAGTATCGGTCGA”, which binding signal is on record?
**A.** The binding signal was 8.73 log2 normalized intensity.

**Q.** “GACTGACCTTTGATCATTTGAGGGTGACACGCCTAGGGAGATTAGAGTATCGGTCGA” was tested. Which binding signal did it give?
**A.** Its binding signal is 5.65 log2 normalized intensity.

**Q.** Which binding signal does the source give for “TACTGAAAATGACCTTTGTTCCCTGCACTTGCCTAGGGAGATTAGAGTATCGGTCGA” here?
**A.** The binding signal was 7.15 log2 normalized intensity.

**Q.** “ACATCAGAAGTTGGACTTTGTACATTCCAAGCCTAGGGAGATTAGAGTATCGGTCGA” was tested. Which binding signal did it give?
**A.** Its binding signal is 7.69 log2 normalized intensity.

**Q.** Which binding signal does the source give for “GTCTTAGGGACTAAGCTTGTAGACCAAGGAGCCTAGGGAGATTAGAGTATCGGTCGA” here?
**A.** Its binding signal is 0.172 log2 normalized intensity.

**Q.** “TTAGCTATTTGACCTTCGGCCTCAATTATAGCCTAGGGAGATTAGAGTATCGGTCGA” was tested. Which binding signal did it give?
**A.** Its binding signal is 6.43 log2 normalized intensity.

**Q.** “TGGCTGGCGGCTAGTGTACAGGTGACCTTTGCCTAGGGAGATTAGAGTATCGGTCGA” was tested. Which binding signal did it give?
**A.** The binding signal was 7.2 log2 normalized intensity.

**Q.** “TTAAATCCTATCCTAGGGTTAAAGTCTACAGCCTAGGGAGATTAGAGTATCGGTCGA” was tested. Which binding signal did it give?
**A.** The binding signal was 4.31 log2 normalized intensity.

**Q.** With “GGCTTGTACCTTGACCTTCTCTGTTAACCCGCCTAGGGAGATTAGAGTATCGGTCGA” as the sequence, how does the binding signal read?
**A.** Its binding signal is 4.27 log2 normalized intensity.

**Q.** With “AGAGCACATTCTTCCATATAACCCTTGAACGCCTAGGGAGATTAGAGTATCGGTCGA” as the sequence, how does the binding signal read?
**A.** Its binding signal is 3.6 log2 normalized intensity.

**Q.** With “ATAAGACACATTCCATGCTTATCAGTGTACGCCTAGGGAGATTAGAGTATCGGTCGA” as the sequence, how does the binding signal read?
**A.** Its binding signal is 0.893 log2 normalized intensity.

**Q.** With “TAATTCTTCTTTGAAAGTTTGGTGGACTTTGCCTAGGGAGATTAGAGTATCGGTCGA” as the sequence, how does the binding signal read?
**A.** Its binding signal is 6.32 log2 normalized intensity.

**Q.** Which binding signal does the source give for “TATCAGCTCTCCGTGGACTTTGCCCCCTACGCCTAGGGAGATTAGAGTATCGGTCGA” here?
**A.** Its binding signal is 11.1 log2 normalized intensity.

**Q.** With “GTGGGTGCCAAACAAAAAGGGCAAAGGTCAGCCTAGGGAGATTAGAGTATCGGTCGA” as the sequence, how does the binding signal read?
**A.** Its binding signal is 8.12 log2 normalized intensity.

**Q.** Which binding signal does the source give for “GTCAAGTAGAGACCTGTCTTCCTGGTGACCGCCTAGGGAGATTAGAGTATCGGTCGA” here?
**A.** The binding signal was 2.19 log2 normalized intensity.

**Q.** Which binding signal does the source give for “ACCGGCAGAGAGAAGCCACTGCGACCTTTGGCCTAGGGAGATTAGAGTATCGGTCGA” here?
**A.** The binding signal was 4.92 log2 normalized intensity.

**Q.** “TGCACAACGACCCTTGCTCTGTTTTCTGACGCCTAGGGAGATTAGAGTATCGGTCGA” was tested. Which binding signal did it give?
**A.** Its binding signal is 1.89 log2 normalized intensity.

**Q.** With “AGGAGGCACTGATAAGCGTATTTCAACCTTGCCTAGGGAGATTAGAGTATCGGTCGA” as the sequence, how does the binding signal read?
**A.** Its binding signal is 0.384 log2 normalized intensity.

**Q.** “CTTGGACTTTAACCTTTAGATTACTAGGAAGCCTAGGGAGATTAGAGTATCGGTCGA” was tested. Which binding signal did it give?
**A.** Its binding signal is 6.18 log2 normalized intensity.

**Q.** “ATGGTGGCCATTCTGATTTGATAAGATGTGGCCTAGGGAGATTAGAGTATCGGTCGA” was tested. Which binding signal did it give?
**A.** The binding signal was 0.774 log2 normalized intensity.

**Q.** For “TCTTTGTTCAGAGGGCATGTTGAGTGGAATGCCTAGGGAGATTAGAGTATCGGTCGA”, which binding signal is on record?
**A.** Its binding signal is 2.13 log2 normalized intensity.

**Q.** With “CGAACCTGTCTCCAGAGGACTTGCGGTGTTGCCTAGGGAGATTAGAGTATCGGTCGA” as the sequence, how does the binding signal read?
**A.** The binding signal was 0.482 log2 normalized intensity.

**Q.** With “CAACTAGGGCAAAGGTTAGCTTGGACAGAGGCCTAGGGAGATTAGAGTATCGGTCGA” as the sequence, how does the binding signal read?
**A.** Its binding signal is 2.72 log2 normalized intensity.

**Q.** “GGATAATGTGCCCTTTGTACCTGGGGCAAAGCCTAGGGAGATTAGAGTATCGGTCGA” was tested. Which binding signal did it give?
**A.** Its binding signal is 5.03 log2 normalized intensity.

**Q.** For “TTATCTCAGATGAGACTTTGGACTTTTGAAGCCTAGGGAGATTAGAGTATCGGTCGA”, which binding signal is on record?
**A.** Its binding signal is 7.12 log2 normalized intensity.

**Q.** Which binding signal does the source give for “CTTCAAAGGTCGTGTGCTTATCACATCTATGCCTAGGGAGATTAGAGTATCGGTCGA” here?
**A.** Its binding signal is 1.12 log2 normalized intensity.

**Q.** How did the binding signal turn out when “TTACCCTGCAGTGTGACCTTTGCCTTCTTGGCCTAGGGAGATTAGAGTATCGGTCGA” was run?
**A.** Its binding signal is 7.49 log2 normalized intensity.

**Q.** “TTCCCCTCCCTTCCACCTTTGCCCTCCAAAGCCTAGGGAGATTAGAGTATCGGTCGA” was tested. Which binding signal did it give?
**A.** The binding signal was 5.76 log2 normalized intensity.

**Q.** For “GCAGAATCAAAGGTCAAAATATCTGATCGAGCCTAGGGAGATTAGAGTATCGGTCGA”, which binding signal is on record?
**A.** Its binding signal is 3.32 log2 normalized intensity.

**Q.** With “TGGGTGGGGGAAGTGTGGTCAAGGGTCAGTGCCTAGGGAGATTAGAGTATCGGTCGA” as the sequence, how does the binding signal read?
**A.** The binding signal was 4 log2 normalized intensity.

**Q.** How did the binding signal turn out when “CAGTACTGAAACATGCCTATGACCGAGGGTGCCTAGGGAGATTAGAGTATCGGTCGA” was run?
**A.** The binding signal was 0.809 log2 normalized intensity.

**Q.** For “CCCTGCCTGACCTGCCCTTTGTCCCTCCTGGCCTAGGGAGATTAGAGTATCGGTCGA”, which binding signal is on record?
**A.** The binding signal was 4.51 log2 normalized intensity.

**Q.** How did the binding signal turn out when “ATTTTCCCACTTGTATGTCCAAGGGTCACTGCCTAGGGAGATTAGAGTATCGGTCGA” was run?
**A.** Its binding signal is 4.44 log2 normalized intensity.

**Q.** With “AGACAACCTTTGGTCACTTGTAAGATACTGGCCTAGGGAGATTAGAGTATCGGTCGA” as the sequence, how does the binding signal read?
**A.** Its binding signal is 2.43 log2 normalized intensity.

**Q.** For “TGATAGCCATCTGGTGGACTTTGCTCTGCTGCCTAGGGAGATTAGAGTATCGGTCGA”, which binding signal is on record?
**A.** The binding signal was 7.44 log2 normalized intensity.

**Q.** How did the binding signal turn out when “CACACACACACACACACCCCACACACCAAAGCCTAGGGAGATTAGAGTATCGGTCGA” was run?
**A.** Its binding signal is 3.12 log2 normalized intensity.

**Q.** “ACGTCTGTTAACCAAGATACTGGGTCAGAGGCCTAGGGAGATTAGAGTATCGGTCGA” was tested. Which binding signal did it give?
**A.** Its binding signal is 1.11 log2 normalized intensity.

**Q.** Which binding signal does the source give for “TCTCTCTCTCTTTCTTCCCCCACTCCAAGTGCCTAGGGAGATTAGAGTATCGGTCGA” here?
**A.** Its binding signal is 5.09 log2 normalized intensity.

**Q.** “GGAACCCCACCCCCACGCCCCCCAGCGGAAGCCTAGGGAGATTAGAGTATCGGTCGA” was tested. Which binding signal did it give?
**A.** The binding signal was 7.16 log2 normalized intensity.

**Q.** For “TGGCTGGGCCCTGACCTCAAGTGACCTTTGGCCTAGGGAGATTAGAGTATCGGTCGA”, which binding signal is on record?
**A.** The binding signal was 7.17 log2 normalized intensity.

**Q.** Which binding signal does the source give for “AATACGACCTTTGGACAGGGTGACGTCATTGCCTAGGGAGATTAGAGTATCGGTCGA” here?
**A.** The binding signal was 6.27 log2 normalized intensity.

**Q.** For “ATCTCTAAGCTACTGAAAATGACCTTTGTTGCCTAGGGAGATTAGAGTATCGGTCGA”, which binding signal is on record?
**A.** The binding signal was 6.11 log2 normalized intensity.

**Q.** How did the binding signal turn out when “AGGGGCTATTTCTGACCTTTGCACCAGAGAGCCTAGGGAGATTAGAGTATCGGTCGA” was run?
**A.** The binding signal was 6.87 log2 normalized intensity.

**Q.** “CCAGTTTTCCCAAAGGAGCTTTATTGGTTCGCCTAGGGAGATTAGAGTATCGGTCGA” was tested. Which binding signal did it give?
**A.** Its binding signal is 1.5 log2 normalized intensity.
